Results published in the supplement of paper PMC11060735.
Among all 1,800 compounds or so, about 50 (3%) showed activity. Shown is part of a subset that was picked to be rich in actives.

system: mouse p16Ink4a+/- lung fibroblasts (INKBRITE, bleomycin-injured); assay: percentage of GFP+ (p16Ink4a+) fibroblasts among all cells in well; higher = less depletion of p16Ink4a+ cells, active = 20 or less; details: 1 µM; 3 days

SMILES | percentage of GFP+
C=CC[C@]1(O)CC[C@H]2[C@@H]3CCC4=CC(=O)CCC4=C3C=C[C@@]21C [Altrenogest] | 48.5% (inactive)
CN1CCN(c2nc3ccccc3nc2Cl)CC1 | 42.1% (inactive)
O=P1(NCCCl)OCCCN1CCCl (stereo not given) [Ifosfamide] | 45.7% (inactive)
CN1c2ccccc2C(NCCCCCCC(=O)O)c2ccc(Cl)cc2S1(=O)=O (stereo not given) [Tianeptine] | 29.5% (inactive)
CC[C@@H]1[C@@H](C)O[C@@](O)([C@@H](C)[C@H](O)[C@H](C)[C@H]2OC(=O)/C=C/C=C/[C@H](C)[C@H]([C@@H](C)[C@@H](O)[C@H](C)[C@@]3(O)C[C@@H](O[C@H]4C[C@H](O)[C@H](O)[C@H](C)O4)[C@H](CC)[C@@H](C)O3)OC(=O)/C=C/C=C/[C@H]2C)C[C@H]1O[C@H]1C[C@H](O)[C@H](O)[C@H](C)O1 [Elaiophylin] | 11.1% (active)
C[C@](O)(COc1ccc(C#N)cc1)C(=O)Nc1ccc(C#N)c(C(F)(F)F)c1 | 43.3% (inactive)
CC(C)[C@]12O[C@H]1[C@@H]1O[C@]13[C@]1(O[C@H]1C[C@H]1C4=C(CC[C@@]13C)C(=O)OC4)[C@@H]2O [Triptolide] | 4.17% (active)
CO[C@H]1CCC(O[C@H]2C[C@H]([C@]3(C)CC[C@]4(C[C@H](O)[C@@H](C)[C@@H]([C@@H](C)/C=C(\C)C(=O)[C@H](C)C[C@H](C)C(=O)O)O4)O3)O[C@]3(O[C@@H]([C@H]4O[C@@](O)(CO)[C@H](C)C[C@@H]4C)C[C@@H]3C)[C@@H]2C)O[C@@H]1C (stereo not given in full) [Nanchangmycin] | 18.5% (active)
CCCN1C[C@H](CSC)C[C@@H]2c3cccc4[nH]cc(c34)C[C@H]21 [Pergolide] | 54.5% (inactive)
Cc1cc(C(=O)CN2CCCC2)c(C)n1-c1ccc(F)cc1 | 51.3% (inactive)
CCC1(C)CC(=O)NC(=O)C1 [Bemegride] | 48.1% (inactive)
Cc1ccccc1-n1c(Cn2ncc3c(N)ncnc32)nc2cccc(C)c2c1=O | 38.7% (inactive)
O=[N+]([O-])c1ncc[nH]1 [Azomycin] | 43.5% (inactive)
CCC1=C[C@@H]2CN3CCc4c([nH]c5ccccc45)[C@@](C(=O)OC)(C2)[C@@H]13 [Catharanthine] | 47.9% (inactive)
CN1CCC(c2c[nH]c3ccc(O)cc23)CC1 | 45.6% (inactive)
